Assay results from PubChem BioAssay (NCI).
“And” between values parts separate entries of the source, which are not always exact repeats. Equal entries are not always repeated. About 79,000 compounds went through this panel and 15% of them were active in at least one assay; those are over-represented in the sample as a whole. A structure can be active in one record and inactive in another. The source made the active and inactive calls. Rule as the data show it: active = growth inhibition above about 70%; inactive = the rest.

What was measured:
[1] = NCI Yeast Anticancer Drug Screen. Data for the rad50 strain (AID 155);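 also: 0% = growth of vehicle-only cultures of the same strain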; conditions: S. cerevisiae rad50 strain growth inhibition, stronger effect = higher value
How it was run: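 Growth of the mutant yeast was measured after compound exposure and referenced to vehicle-treated cultures.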

[2] = NCI Yeast Anticancer Drug Screen. Data for the mec2-1 strain (AID 157); conditions: S. cerevisiae mec2-1 strain, stronger effect = higher value
How it was run: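 Strain: mec2-1 (DNA repair/cell cycle alteration). Compound exposure, then growth measured; inhibition expressed relative to vehicle.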

[3] = NCI Yeast Anticancer Drug Screen. Data for the sgs1 mgt1 strain (AID 161);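 also: 0% = growth of cultures given vehicle only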; conditions: S. cerevisiae sgs1 mgt1 strain, stronger effect = higher value
How it was run: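 Test agents were incubated with a DNA-repair-mutant yeast strain. Growth was then read and compared against vehicle-treated controls.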

[4] = NCI Yeast Anticancer Drug Screen. Data for the cln2 rad14 strain (AID 165);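 also: 0% = growth equal to vehicle treated cultures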; conditions: S. cerevisiae cln2 rad14 strain, stronger effect = higher value
How it was run: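 Compounds are applied to the cln2 rad14 yeast strain, and growth is then compared with that of vehicle-treated cultures to give inhibition.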

[5] = NCI Yeast Anticancer Drug Screen. Data for the bub3 strain (AID 167); conditions: S. cerevisiae bub3 mutant strain, stronger effect = higher value
How it was run: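 Whole-cell yeast assay. The mutant strain was incubated with compounds, and growth inhibition was determined by comparison with vehicle-treated cells.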

[6] = NCI Yeast Anticancer Drug Screen. Data for the mlh1 rad18 strain (AID 175); conditions: S. cerevisiae mlh1 rad18 strain growth inhibition, stronger effect = higher value
How it was run: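 Read-out is yeast growth inhibition, calculated against vehicle-only controls. The compound was applied to a strain engineered with DNA damage repair alterations.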

[7] = at 5.0 µM (retest, dose inferred, filed as 0.5)
[8] = at 50.0 µM (retest, dose inferred, filed as 5.0)

Measured: growth inhibition

C=CCN(CC=C)C(CC(=O)C(C)(C)C)=NCC
inactive: [1]; [7] 0% | [1]; [8] -6% | [1]; at 50.0 µM -14.9% | [2]; [7] -7% | [2]; [8] 6% | [2]; at 50.0 µM -7.85% | [3]; [7] 0% | [3]; [8] -6% | [3]; at 50.0 µM -5.85% | [4]; [7] 1% | [4]; [8] 1% | [4]; at 50.0 µM 36% | [5]; [7] -3% | [5]; [8] 3% | [5]; at 50.0 µM -3.75% | [6]; [7] -11% | [6]; [8] 1% | [6]; at 50.0 µM -22.6%

O=C1C(Cl)=C(Cl)C(Cl)(Cl)C(Cl)=C1Cl
inactive: [1]; [7] 24% and 61% | [1]; at 50.0 µM 60.4% and 64.4% | [2]; [7] 24% and 42% | [3]; [7] 18% and 69% | [4]; [7] 19% and 13% | [5]; [7] 22% and 19% | [6]; [7] 37% and 50%
active: [1]; [8] 99% | [2]; [8] 100% | [3]; [8] 99% | [4]; [8] 99% and 98% | [5]; [8] 99% and 100% | [6]; [8] 99% | [6]; at 50.0 µM 98.1% and 70.8%
97.7% (active) and 66.2% (inactive): [3]; at 50.0 µM
99.2% (active) and 52.9% (inactive): [2]; at 50.0 µM
98.7% (active) and -4.55% (inactive): [4]; at 50.0 µM
98.8% (active) and 55.9% (inactive): [5]; at 50.0 µM

NC(=O)NC(=O)C(Cc1ccc(Cl)cc1)c1ccccc1 (stereo not given)
inactive: [1]; [7] -1% | [1]; [8] 17% | [1]; at 50.0 µM -15% | [2]; [7] -6% | [2]; [8] 8% | [2]; at 50.0 µM -13.2% | [3]; [7] 1% | [3]; [8] 7% | [3]; at 50.0 µM -5.75% | [4]; [7] 4% | [4]; [8] 19% | [4]; at 50.0 µM -65.7% | [5]; [7] 6% | [5]; [8] 20% | [5]; at 50.0 µM -52.6% | [6]; [7] -13% | [6]; [8] 5% | [6]; at 50.0 µM 2.15%

N#CC1Sc2ccccc2N1C(=O)OCc1ccccc1 (stereo not given)
inactive: [1]; [7] 7% | [2]; [7] 4% | [3]; [7] 11% | [4]; [7] 11% | [5]; [7] 20% | [6]; [7] 9%
active: [1]; [8] 86% | [1]; at 50.0 µM 90.1% | [2]; [8] 86% | [2]; at 50.0 µM 86.8% | [3]; [8] 89% | [3]; at 50.0 µM 94% | [4]; [8] 82% | [4]; at 50.0 µM 81.2% | [5]; [8] 91% | [5]; at 50.0 µM 93.5% | [6]; [8] 90% | [6]; at 50.0 µM 91.8%

CC(=O)OC(c1ccccc1)c1ccc(Cl)cc1 (stereo not given)
inactive: [1]; [7] 3% | [1]; [8] 0% | [1]; at 50.0 µM -11% | [2]; [7] 7% | [2]; [8] 6% | [2]; at 50.0 µM 42.2% | [3]; [7] 4% | [3]; [8] 8% | [3]; at 50.0 µM -0.4% | [4]; [7] 4% | [4]; [8] -14% | [4]; at 50.0 µM -1.9% | [5]; [7] 6% | [5]; [8] 8% | [5]; at 50.0 µM -5.65% | [6]; [7] 1% | [6]; [8] -1% | [6]; at 50.0 µM 2.9%

CC[N](CC)[Ge]([CH2]C)[CH2]C.C[CH2][Ge]([CH2]C)[CH2]C
inactive: [1]; [7] 40% | [2]; [7] 19% | [3]; [7] 32% | [4]; [7] 54% | [5]; [7] 24% | [6]; [7] 37%
active: [1]; [8] 99% | [1]; at 50.0 µM 87% | [2]; [8] 100% | [2]; at 50.0 µM 90.3% | [3]; [8] 99% | [3]; at 50.0 µM 90% | [4]; [8] 98% | [4]; at 50.0 µM 92.5% | [5]; [8] 99% | [5]; at 50.0 µM 90% | [6]; [8] 99% | [6]; at 50.0 µM 92.3%

COc1cccc(NC(=S)C(C#N)C(=O)Nc2cccc(C(F)(F)F)c2)c1 (stereo not given)
inactive: [1]; [7] 66% | [3]; [7] 52% | [4]; [7] 52% | [4]; at 50.0 µM 43.1% | [5]; [7] 48%
active: [1]; [8] 95% | [1]; at 50.0 µM 78.2% | [2]; [7] 74% | [2]; [8] 97% | [2]; at 50.0 µM 84.9% | [3]; [8] 91% | [3]; at 50.0 µM 85.5% | [4]; [8] 88% | [5]; [8] 95% | [5]; at 50.0 µM 87% | [6]; [7] 88% | [6]; [8] 96% | [6]; at 50.0 µM 70.5%

CCCn1cnc2c(SCc3ccc(Cl)cc3)nc(N)nc21
active: [1]; at 50.0 µM 96.9% | [2]; at 50.0 µM 97.5% | [3]; at 50.0 µM 96.2% | [4]; at 50.0 µM 92.8% | [5]; at 50.0 µM 97% | [6]; at 50.0 µM 98%
inactive: [1]; [7] -7% | [1]; [8] 21% | [2]; [7] -5% | [2]; [8] -10% | [3]; [7] -3% | [3]; [8] 16% | [4]; [7] -32% | [4]; [8] -64% | [5]; [7] -20% | [5]; [8] 7% | [6]; [7] -6% | [6]; [8] 36%

O=C(c1ccco1)N(C(=S)N1CCN(c2ccccn2)CC1)C1CCCCC1
active: [1]; at 50.0 µM 73.3% | [2]; at 50.0 µM 86.7% | [3]; [8] 76% | [3]; at 50.0 µM 84.3% | [4]; at 50.0 µM 71.8% | [5]; at 50.0 µM 79% | [6]; [8] 80% | [6]; at 50.0 µM 79.3%
inactive: [1]; [7] 5% | [1]; [8] 46% | [2]; [7] -7% | [2]; [8] 49% | [3]; [7] 0% | [4]; [7] 30% | [4]; [8] 60% | [5]; [7] 0% | [5]; [8] 40% | [6]; [7] -14%

OC(CN1CCCCC1)c1cc(-c2ccc(Cl)cc2)nc2cc(Cl)ccc12 (stereo not given)
inactive: [1]; [7] -6% | [2]; [7] -13% | [3]; [7] -4% | [4]; [7] -7% | [5]; [7] -7% | [6]; [7] 18%
active: [1]; [8] 99% | [1]; at 50.0 µM 90.5% | [2]; [8] 100% | [2]; at 50.0 µM 92.7% | [3]; [8] 100% | [3]; at 50.0 µM 99.5% | [4]; [8] 99% | [4]; at 50.0 µM 95.6% | [5]; [8] 99% | [5]; at 50.0 µM 99.4% | [6]; [8] 99% | [6]; at 50.0 µM 99.2%

CSc1ncnc2c1ncn2C1OC(CO)C(O)C1O (stereo not given)
inactive: [1]; [7] 2% | [1]; [8] 9% | [1]; at 50.0 µM 8.95% and 3.25% | [2]; [7] -10% | [2]; [8] -1% | [2]; at 50.0 µM 14.7% and 17.6% | [3]; [7] -5% | [3]; [8] 1% | [3]; at 50.0 µM 3.1% and -2.35% | [4]; [7] -1% | [4]; [8] -3% | [4]; at 50.0 µM 38.9% and -38.6% | [5]; [7] -3% | [5]; [8] -7% | [5]; at 50.0 µM 0.05% and 13.2% | [6]; [7] 14% | [6]; [8] 0% | [6]; at 50.0 µM -10.1% and 1.6%

CN1CCN(CN2C(=O)C3C4C=CC(C3C2=O)C2C3C(=O)N(CN5CCN(C)CC5)C(=O)C3C42)CC1 (stereo not given)
inactive: [1]; [7] -3% | [1]; [8] -12% | [1]; at 50.0 µM -28.4% and -8.45% and -17.1% | [2]; [7] 1% | [2]; [8] 30% | [2]; at 50.0 µM -28.4% and 11.8% and -15.2% | [3]; [7] -1% | [3]; [8] 0% | [3]; at 50.0 µM -18.7% and 18.9% and -32.5% | [4]; [7] -10% | [4]; [8] -9% | [4]; at 50.0 µM -7.45% and 32.5% and -40.9% | [5]; [7] 11% | [5]; [8] 2% | [5]; at 50.0 µM -13.5% and -11.5% and -76% | [6]; [7] -1% | [6]; [8] 18% | [6]; at 50.0 µM -4.4% and -31.1% and -65%

CC(=O)OC1OC(CI)C(OC(C)=O)C(OC(C)=O)C1OC(C)=O (stereo not given)
inactive: [1]; [7] 1% | [1]; [8] 38% | [1]; at 50.0 µM 16.1% and 5.95% | [2]; [7] -1% | [2]; [8] 21% | [2]; at 50.0 µM 17% and 12.6% | [3]; [7] -3% | [3]; [8] 19% | [3]; at 50.0 µM 4.55% and -11.6% | [4]; [7] 2% | [4]; [8] 49% | [4]; at 50.0 µM 17.1% and 5.75% | [5]; [7] -5% | [5]; [8] 69% | [6]; [7] -1% | [6]; [8] 25% | [6]; at 50.0 µM 24.4% and 9.3%
19.8% (inactive) and 94% (active): [5]; at 50.0 µM

CC(C)(c1ccc(O)cc1)c1ccc(O)cc1
58.6% (inactive) and 81.8% (active): [2]; at 50.0 µM
78.1% (active) and 64.6% (inactive): [3]; at 50.0 µM
50.4% (inactive) and 71.2% (active): [4]; at 50.0 µM
75% (active) and 51% (inactive): [3]; [8]
inactive: [1]; [7] 5% | [2]; [7] 10% and 3% | [2]; [8] 34% and 51% | [3]; [7] -3% and 4% | [4]; [7] 9% and 16% | [5]; [7] 30% and 5% | [5]; [8] 45% and 64% | [6]; [7] 6% and 4% | [6]; [8] 64% and 68%
59.7% (inactive) and 81.1% (active): [5]; at 50.0 µM
active: [6]; at 50.0 µM 76.6% and 87.7%
39% (inactive) and 78% (active): [4]; [8]
69.5% (inactive) and 77.6% (active): [1]; at 50.0 µM
59% (inactive) and 83% (active): [1]; [8]

Cn1c2nc3ccccc3c-2cc2ccccc21
active: [1]; [8] 85% | [1]; at 50.0 µM 84% and 85.2% | [2]; [8] 75% | [2]; at 50.0 µM 77.8% and 71.2% | [3]; [8] 83% | [4]; [8] 74% | [5]; [8] 83% | [6]; [8] 83% | [6]; at 50.0 µM 76.7% and 72.6%
inactive: [1]; [7] 44% | [2]; [7] 27% | [3]; [7] 38% | [3]; at 50.0 µM 70% and 68.5% | [4]; [7] 41% | [4]; at 50.0 µM 60.5% and 59.4% | [5]; [7] 30% | [6]; [7] 48%
70.8% (active) and 68.2% (inactive): [5]; at 50.0 µM
